Consider eight molecules from PubChem BioAssay (EPA / NIEHS).

Test [1] is described as follows: ATG_E_Box_CIS: Attagene CIS-FACTORIAL HepG2 Assay for human Enhancer Box (E-box) (AID 2282936). The conditions noted are these: HepG2 E-box cis-reporter transcription, actives raise or lower the signal. Summed up: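 Multiplexed CIS reporter system in transiently transfected HepG2 cells measures native transcription factor activity. Reporter RNA after 24 h exposure is profiled by RT-PCR-capillary electrophoresis.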

The nature of test [2]: ATG_M_61_CIS: Attagene CIS-FACTORIAL HepG2 Assay for M61 Transcription Factor (Internal Marker) (AID 2282937). The conditions noted are these: HepG2 Attagene CIS-FACTORIAL M61 internal marker reporter; actives raise or lower the signal. The gist of the method: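 Endogenous transcription factor activity in HepG2 is read through transiently transfected cis-element reporter units. After 24 h dosing, RNA undergoes reverse transcription, PCR and primer extension with 6-FAM before capillary electrophoresis; DMSO-referenced bidirectional fit.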

Test [3] is described as follows: ATG_EGR_CIS: Attagene CIS-FACTORIAL HepG2 Assay for human Early Growth Response 1 (EGR1) (AID 2282938). The conditions noted are these: HepG2 Attagene CIS-FACTORIAL EGR reporter mRNA; actives raise or lower the signal. Summed up:
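Activity is taken as induction or loss of reporter mRNA versus DMSO, fitted bidirectionally. Transcripts from cis-regulated reporter units in transiently transfected HepG2 were measured after 24 h by RT-PCR with capillary electrophoresis.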

The nature of test [4]: ATG_M_19_CIS: Attagene CIS-FACTORIAL HepG2 Assay for M19 Transcription Factor (Internal Marker) (AID 2282939). The following applies: HepG2 Attagene CIS-FACTORIAL M19 internal marker reporter; actives raise or lower the signal. Summed up:
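Background-control endpoint from a multiplexed HepG2 reporter panel. Cells carrying cis-regulated reporter constructs are treated 24 h, then reporter transcripts are amplified, fluorescently labelled and sized by capillary electrophoresis. DMSO defines baseline.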

Test [5] in a line: ATG_Ets_CIS: Attagene CIS-FACTORIAL HepG2 Assay for human Erythroblast Transformation Specific (ETS) (AID 2282941). The conditions noted are these: HepG2 ETS cis-reporter transcription; AC50: actives raise or lower the signal unless noted; outcome: actives raise or lower the signal unless noted. Summed up: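 After transient cis-reporter transfection, HepG2 cells receive test chemical for 24 h. Reporter mRNA levels, measured by RT-PCR and capillary electrophoresis fluorescence, are analysed bidirectionally relative to the DMSO baseline.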

Test [6] has as its target Hepatocyte nuclear factor 3-beta (Homo sapiens) (UniProt Q9Y261). As to the kind of experiment: ATG_FoxA2_CIS: Attagene CIS-FACTORIAL HepG2 Assay for human Forkhead box A2 (FOXA2) (AID 2282942). The following applies: HepG2 cis-reporter transcription factor activity, 24 h; actives raise or lower the signal. The gist of the method:
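Reporter transcript induction is measured by fluorescence after capillary electrophoresis of RT-PCR products from HepG2 cells exposed 24 h. Cis-regulated reporter units report endogenous factor activity; curves fitted both directions against DMSO.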

Test [7] in a line: ATG_FoxO_CIS: Attagene CIS-FACTORIAL HepG2 Assay for human Forkhead box O (FoxO) (AID 2282943). The conditions noted are these: HepG2 Attagene cis-reporter, FoxO element, mRNA; actives raise or lower the signal. Summed up:
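Values reflect reporter mRNA induction or loss in HepG2 cells 24 h post-dosing, fitted bidirectionally with DMSO as negative control and baseline. Detection used RT-PCR and fluorescence capillary electrophoresis.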

Test [8] in a line: ATG_GATA_CIS: Attagene CIS-FACTORIAL HepG2 Assay for human GATA Binding Protein (AID 2282944). The conditions noted are these: HepG2 GATA cis-element reporter, Attagene multiplex mRNA; actives raise or lower the signal. Summed up:
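Endogenous transcription factor activity was captured through cis-promoter-driven reporters in transfected HepG2 cells. After 24 h exposure, reporter transcripts were quantified by RT-PCR with fluorescent capillary electrophoresis, and responses fitted both directions against DMSO.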

Test [9] is described as follows: ATG_GLI_CIS: Attagene CIS-FACTORIAL HepG2 Assay for human Zinc Finger Protein GLI1 (AID 2282945). The conditions noted are these: HepG2, Attagene cis-factorial reporter mRNA, GLI element; actives raise or lower the signal. The gist of the method: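 HepG2 cells transiently transfected with cis-promoter multiplexed reporter units report endogenous transcription factor activity. After 24 h chemical exposure, reporter mRNA was quantified by RT-PCR, 6-FAM labelling, HpaI digestion and capillary electrophoresis, with bidirectional fitting against DMSO.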

Test [10] is described as follows: ATG_GRE_CIS: Attagene CIS-FACTORIAL HepG2 Assay for human Glucocorticoid Response Elements (GRE) (AID 2282947). The conditions noted are these: HepG2 GRE cis-reporter, Attagene multiplex mRNA; AC50: actives raise or lower the signal unless noted; outcome: actives raise or lower the signal unless noted. The gist of the method: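 Following 24 h chemical exposure of transiently transfected HepG2 cells, total RNA was reverse-transcribed and reporter cDNA amplified, fluorescently labelled and sized by capillary electrophoresis. Signal gain or loss was fitted relative to DMSO vehicle.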

The nature of test [11]: ATG_M_32_CIS: Attagene CIS-FACTORIAL HepG2 Assay for M32 Transcription Factor (Internal Marker) (AID 2282949).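 Also: background control marker of the multiplexed CIS panel rather than a real target.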 The following applies: HepG2 Attagene cis-factorial M32 reporter, mRNA; actives raise or lower the signal. The gist of the method: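 Fluorescent capillary electrophoresis peaks of HpaI-digested, FAM-labelled RT-PCR reporter products give the signal. Source: transiently transfected human liver HepG2 cells, 24 h after chemical dosing; bidirectional fitting against DMSO.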

Test [12] is described as follows: ATG_M_06_CIS: Attagene CIS-FACTORIAL HepG2 Assay for M06 Transcription Factor (Internal Marker) (AID 2282950). The following applies: HepG2 Attagene CIS-FACTORIAL M06 internal marker reporter; actives raise or lower the signal. Summed up:
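Steps: transfect HepG2 with multiplexed cis-element reporter constructs; dose chemical 24 h; extract RNA with DNase treatment; reverse-transcribe, PCR-amplify, 6-FAM label, HpaI digest; separate fragments by capillary electrophoresis. Activity fitted both directions versus DMSO.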

The target of test [13] is Hypoxia-inducible factor 1-alpha (Homo sapiens) (UniProt Q16665). Put plainly: ATG_HIF1a_CIS: Attagene CIS-FACTORIAL HepG2 Assay for human Hypoxia Inducible Factor 1 (HIF1A) (AID 2282951). The conditions noted are these: HepG2 Attagene cis-factorial HIF1a reporter transcription; actives raise or lower the signal. The gist of the method: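 Fluorescence intensity of capillary-separated, 6-FAM-labelled reporter amplicons gives mRNA induction in HepG2 cells carrying transfected cis-promoter reporter units; cells exposed 24 h, responses fitted up or down from DMSO.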

Test [14] addresses Hepatocyte nuclear factor 6 (Homo sapiens) (UniProt Q9UBC0). As to the kind of experiment: ATG_HNF6_CIS: Attagene CIS-FACTORIAL HepG2 Assay for human Hepatocyte Nuclear Factor 6 (HNF6) (AID 2282952). The conditions noted are these: HepG2 Attagene cis-factorial HNF6 reporter transcription; actives raise or lower the signal. The gist of the method: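 HepG2, transient MRTU transfection (cis promoters); 24 h chemical exposure; total RNA → oligo(dT) RT → PCR → 6-FAM labelling → HpaI cut → CE; bidirectional fit vs DMSO.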

In test [15] the target is Heat shock factor protein 1 (Homo sapiens) (UniProt Q00613). As to the kind of experiment: ATG_HSE_CIS: Attagene CIS-FACTORIAL HepG2 Assay for human Heat Shock Transcription Factor 1 (HSE) (AID 2282953). The conditions noted are these: HepG2 HSE cis-reporter, Attagene RNA transcription; actives raise or lower the signal. Summed up:
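Cells were transfected with cis-element-driven reporter constructs, dosed for 24 h, then total RNA was reverse-transcribed and reporter cDNA amplified, FAM-labelled and digested with HpaI. Fragments were resolved by capillary electrophoresis; gain or loss was fitted against DMSO.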

Test [16] can be described thus: ATG_MRE_CIS: Attagene CIS-FACTORIAL HepG2 Assay for human Metal Responsive Element (MRE) (AID 2282954). The following applies: HepG2 MRE cis-reporter transcription, Attagene multiplex; actives raise or lower the signal. Summed up: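 Step one: transfect HepG2 with cis-regulated reporter units. Step two: dose 24 h. Step three: isolate RNA, RT-PCR, 6-FAM label, HpaI digest, capillary electrophoresis. Fit bidirectionally to DMSO.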

Test [17] is described as follows: ATG_PBREM_CIS: Attagene CIS-FACTORIAL HepG2 Assay for human Phenobarbital-responsive Enhancer Module (PBREM) (AID 2282955). The following applies: HepG2 PBREM cis-reporter, Attagene multiplexed transcription; actives raise or lower the signal. The gist of the method:
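Cells were transfected with cis-element reporter units and treated for 24 h, after which RNA was extracted and reporter transcripts measured by RT-PCR and capillary electrophoresis.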

The target of test [18] is Bile acid receptor (Homo sapiens) (UniProt Q96RI1). Put plainly: ATG_IR1_CIS: Attagene CIS-FACTORIAL HepG2 Assay for human Nuclear Receptor Subfamily 1 Group H Member 4 (NR1H4), IR1 submotif (AID 2282946). The following applies: IR1 reporter transcription, actives raise or lower the signal. Summed up: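 Transient MRTU transfection, HepG2; 24 h dosing; RNA → RT-PCR → 6-FAM primer extension → HpaI digest → capillary electrophoresis fluorescence. Gain/loss of signal fitted relative to DMSO.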

Test [19] is described as follows: ATG_ISRE_CIS: Attagene CIS-FACTORIAL HepG2 Assay for human Interferon Regulatory Factor 1 (IRF1) binding to an Interferon-Stimulated Response Element (ISRE) (AID 2282948). The following applies: HepG2 ISRE cis-reporter (Attagene), mRNA transcription readout; actives raise or lower the signal. The gist of the method:
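Quantitation relies on labelled RT-PCR fragments separated by capillary electrophoresis. Human HepG2 cells bearing cis-promoter reporter constructs were treated 24 h; DMSO served as baseline for bidirectional fitting.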

The term AC50 denotes the concentration giving half of the maximal activity seen.

The source made the active and inactive calls. The calls were made as follows: active = hit-call score of the fitted dose curve at least 0.9, where 1 is the maximum; inactive = score below 0.9.

Sequence of Heat shock factor protein 1 (Homo sapiens) (Q00613 whole entry, looked up, the tested form may be a part): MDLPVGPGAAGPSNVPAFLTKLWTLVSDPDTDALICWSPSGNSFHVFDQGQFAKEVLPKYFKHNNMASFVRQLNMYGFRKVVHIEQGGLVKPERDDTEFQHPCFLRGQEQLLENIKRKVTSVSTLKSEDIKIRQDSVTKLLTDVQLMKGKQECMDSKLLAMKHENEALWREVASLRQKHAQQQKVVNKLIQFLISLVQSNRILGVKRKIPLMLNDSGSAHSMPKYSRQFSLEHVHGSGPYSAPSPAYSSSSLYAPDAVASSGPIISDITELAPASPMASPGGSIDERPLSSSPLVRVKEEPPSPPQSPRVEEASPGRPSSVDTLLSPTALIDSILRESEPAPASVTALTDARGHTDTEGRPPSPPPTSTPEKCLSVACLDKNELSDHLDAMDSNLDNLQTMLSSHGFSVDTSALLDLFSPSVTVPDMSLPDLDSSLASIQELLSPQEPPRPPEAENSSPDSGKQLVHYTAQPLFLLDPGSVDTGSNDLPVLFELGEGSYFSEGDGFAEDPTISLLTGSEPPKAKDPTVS
Sequence of Hepatocyte nuclear factor 3-beta (Homo sapiens) (Q9Y261 whole entry, looked up): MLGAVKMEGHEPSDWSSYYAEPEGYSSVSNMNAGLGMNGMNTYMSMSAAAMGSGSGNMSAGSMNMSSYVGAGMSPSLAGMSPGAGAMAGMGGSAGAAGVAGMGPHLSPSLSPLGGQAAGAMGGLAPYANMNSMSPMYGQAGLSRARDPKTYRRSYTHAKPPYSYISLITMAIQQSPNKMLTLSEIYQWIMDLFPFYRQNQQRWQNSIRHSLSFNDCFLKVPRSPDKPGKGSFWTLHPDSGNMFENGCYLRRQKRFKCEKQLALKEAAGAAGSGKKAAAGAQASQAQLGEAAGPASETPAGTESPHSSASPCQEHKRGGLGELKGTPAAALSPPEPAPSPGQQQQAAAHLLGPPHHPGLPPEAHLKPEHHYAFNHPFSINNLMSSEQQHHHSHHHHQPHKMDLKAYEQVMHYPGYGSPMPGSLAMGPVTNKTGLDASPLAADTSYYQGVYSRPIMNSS
Sequence of Hepatocyte nuclear factor 6 (Homo sapiens) (Q9UBC0 whole entry, looked up): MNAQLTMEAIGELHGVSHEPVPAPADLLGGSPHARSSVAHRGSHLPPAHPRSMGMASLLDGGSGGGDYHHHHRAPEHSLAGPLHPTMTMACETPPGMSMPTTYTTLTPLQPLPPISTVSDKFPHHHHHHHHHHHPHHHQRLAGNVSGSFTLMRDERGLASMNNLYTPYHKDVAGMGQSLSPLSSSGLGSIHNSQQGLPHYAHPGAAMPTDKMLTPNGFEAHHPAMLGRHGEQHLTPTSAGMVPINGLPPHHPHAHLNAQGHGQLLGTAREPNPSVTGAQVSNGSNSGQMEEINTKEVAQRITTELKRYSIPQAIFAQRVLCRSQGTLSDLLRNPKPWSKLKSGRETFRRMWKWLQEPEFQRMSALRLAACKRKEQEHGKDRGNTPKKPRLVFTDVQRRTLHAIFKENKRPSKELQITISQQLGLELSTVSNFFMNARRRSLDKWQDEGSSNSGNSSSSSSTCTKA
Sequence of Bile acid receptor (Homo sapiens) (Q96RI1 whole entry, looked up): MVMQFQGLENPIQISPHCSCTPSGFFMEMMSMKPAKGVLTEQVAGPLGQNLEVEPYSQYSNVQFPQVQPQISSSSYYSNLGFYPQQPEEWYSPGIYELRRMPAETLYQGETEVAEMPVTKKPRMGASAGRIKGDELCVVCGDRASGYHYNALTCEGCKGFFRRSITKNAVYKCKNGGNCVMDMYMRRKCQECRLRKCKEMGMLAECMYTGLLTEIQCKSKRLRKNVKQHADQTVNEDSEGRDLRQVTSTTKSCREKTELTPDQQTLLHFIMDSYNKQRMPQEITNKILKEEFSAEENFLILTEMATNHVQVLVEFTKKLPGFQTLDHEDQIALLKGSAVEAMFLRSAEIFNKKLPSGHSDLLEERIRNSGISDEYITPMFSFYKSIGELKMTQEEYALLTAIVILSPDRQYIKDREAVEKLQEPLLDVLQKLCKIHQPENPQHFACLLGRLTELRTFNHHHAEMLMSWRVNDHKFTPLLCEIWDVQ
Sequence of Hypoxia-inducible factor 1-alpha (Homo sapiens) (Q16665 whole entry, looked up): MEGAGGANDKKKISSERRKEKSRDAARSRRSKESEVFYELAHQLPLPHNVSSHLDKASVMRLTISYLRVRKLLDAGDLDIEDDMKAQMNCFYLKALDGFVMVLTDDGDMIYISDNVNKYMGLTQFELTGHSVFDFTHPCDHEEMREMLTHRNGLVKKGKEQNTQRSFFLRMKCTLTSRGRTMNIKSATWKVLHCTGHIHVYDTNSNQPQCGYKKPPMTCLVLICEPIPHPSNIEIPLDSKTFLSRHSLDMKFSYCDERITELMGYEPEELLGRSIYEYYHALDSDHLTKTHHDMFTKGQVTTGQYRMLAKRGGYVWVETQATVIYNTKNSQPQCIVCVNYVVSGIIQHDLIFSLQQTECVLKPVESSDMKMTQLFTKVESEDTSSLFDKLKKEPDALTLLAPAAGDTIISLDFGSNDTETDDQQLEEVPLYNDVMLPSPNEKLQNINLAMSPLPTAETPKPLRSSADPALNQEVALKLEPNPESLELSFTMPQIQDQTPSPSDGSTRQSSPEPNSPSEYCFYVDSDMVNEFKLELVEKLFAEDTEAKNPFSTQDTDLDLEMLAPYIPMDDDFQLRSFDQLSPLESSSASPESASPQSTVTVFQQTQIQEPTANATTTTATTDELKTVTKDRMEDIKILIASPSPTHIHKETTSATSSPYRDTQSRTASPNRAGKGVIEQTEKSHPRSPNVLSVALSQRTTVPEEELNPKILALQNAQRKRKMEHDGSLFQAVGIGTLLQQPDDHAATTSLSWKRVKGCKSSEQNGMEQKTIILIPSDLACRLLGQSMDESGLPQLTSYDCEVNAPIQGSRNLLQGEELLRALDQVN

Consider `O=S(=O)(O)c1ccc2cc(O)ccc2c1`, for which the result in [1], in test [2], in test [3], in test [4], in test [5] and in [6] was inactive. Also, the molecule was classed as inactive in [7], in [8], in [9], in test [10], in [11] and in test [12]. Moreover, the molecule was called inactive in test [13], in [14], in test [15], in test [16] and in [17].
Take `O=C(CCCN1CCC(O)(c2ccc(Cl)cc2)CC1)c1ccc(F)cc1`: the AC50 in test [1] was 22 µM (active); in test [3] it was 33.4 µM (active); in [7] it was 52.7 µM (active); in test [8], 52.8 µM (active); in test [10], 52 µM (active); in test [11] it was 62.4 µM (active). In addition, the AC50 in test [16] was 33.4 µM (active). The result in [2], in test [4], in test [5], in test [6] and in [12] was inactive.
Turning to `CNNCc1ccc(C(=O)NC(C)C)cc1`, the result in test [1], in [2], in test [3], in test [4], in test [5] and in test [6] was inactive. Also, the result in [7], in test [8], in test [9], in [10], in [11] and in [12] was inactive. For the same molecule, the result in test [13], in test [14], in test [15], in test [16] and in test [17] was inactive.
With `COC1=CC(=O)C[C@@H](C)[C@]12Oc1c(Cl)c(OC)cc(OC)c1C2=O`, the result in test [1], in test [2], in [3], in test [4], in test [5] and in test [7] was inactive. The molecule was classed as inactive in test [8], in test [9], in test [18], in [10], in test [19] and in [11]. The outcome in test [12], in test [14], in test [15], in test [16] and in test [17] was inactive. The AC50 in test [13] is 26.6 µM (active).
Take `O=CC(F)(F)C(F)(F)C(F)(F)C(F)F`: the outcome in test [1], in test [2], in [3], in test [4], in test [5] and in [6] was inactive. Further, the molecule was classed as inactive in [7], in test [8], in test [9], in test [18], in test [10] and in test [19]. Also, the molecule was called inactive in test [11], in test [12], in test [13], in [14], in test [15] and in test [17].
With `NNc1nc(-c2ccc([N+](=O)[O-])cc2)cs1`, the outcome in test [1], in [2], in test [3], in test [4], in test [5] and in test [7] was inactive. The result in test [8], in test [9], in test [18], in [10], in test [11] and in test [12] was inactive. The molecule was called inactive in test [13], in test [14], in test [16] and in test [17]. In addition, the AC50 in test [15] is 51.3 µM (active).
For `FC(OC(F)(F)C(F)(F)C(F)(F)F)C(F)(F)F` (stereo not drawn), the result in test [1], in [2], in test [3], in [4], in [5] and in test [6] was inactive. Further, the molecule was called inactive in test [7], in test [8], in [18], in test [10], in test [11] and in [12]. In addition, the call in test [13], in test [14], in test [15] and in [17] was inactive.
Regarding `OCC1CCC(CO)CC1` (stereo not drawn), the result in [1], in test [2], in [3], in test [4], in test [5] and in test [7] was inactive. Further, the molecule was called inactive in test [8], in [9], in test [18], in [10], in test [19] and in test [11]. Besides, the molecule was classed as inactive in test [12], in [13], in test [14], in test [15], in test [16] and in [17].
